Compound activity from PubChem.
An excerpt weighted towards active compounds, which were near 1.3% of everything screened.
IL2 activator: IL-2 activation; activation, % (series mostly up to about 46 µM); IL-2 activation reporter assay, cell-based qHTS; stimulated with anti-CD3/CD4/CD28 beads; in transgenic mouse T cells; 360,000 tested, 0.065% active; in the data active means activation above about 50%; inconclusive means mostly about 30% to 49%; further: 0% is about no effect
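Readout is EGFP and DsRed signal by fluorescent plate cytometry after 18 h at 37 degrees C. Transgenic mouse T cells (750/well) received compound for 60 min before bead stimulation (anti-CD3, anti-CD4, anti-CD28); memory T cells served as non-tolerant control.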
BRCA1 expr up: BRCA1 expression activation. Potency, µM (highest dose often 46.1 µM), for inactives: at the highest dose activation, hits mostly activators. 380,000 tested, 1.1% active. MCF7-BRCA1-FFLuc reporter, luminescence, 48 h; response scale: scaled: vehicle 0%, 10 µM genistein 100%; further: potency means the concentration at half of the fitted maximal effect; nearly all actives have a fitted effect of over 80% in size
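Cells: MCF7-BRCA1-FFLuc, 2000/well. Exposure: 48 h, 37 °C, 5% CO2. Read: luminescence, 15 min post-substrate. Controls: genistein 10 microM (maximal activation), DMSO (neutral).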
TCR act: activators of T cell receptors; 330,000 tested, under 10 active; primary human leukocytes, anti-CD3, IL-2 HTRF, 48 h; Potency, µM (titrated, usually from 9.22 µM), inactives show at the highest dose activation of IL-2 secretion, most hits filed as activators; further: % of control where 0% means no effect
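Readout: HTRF IL-2, Eu-cryptate/d2 antibody pair, 320nm excitation, 665nm emission. Stimulus: a-CD3 beads, no co-stimulation. Cells: primary human leukocytes. Exposure: 48 hr with compound.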
Mito fusion yeast: blocks mitochondrial division or promotes mitochondrial fusion. S. cerevisiae fusion-defective mutant growth rescue, CellTiterGlo 48 h. Potency, µM (doses to about 46.1 µM), for the others: top-dose growth rescue (activation), hits mostly activators. 320,000 tested, 0.23% active; further: potency means the concentration at half of the fitted maximal effect; % of control where 0% means no effect; nearly all actives have a fitted effect of over 45% in size
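Compounds are tested for their ability to restore growth of mitochondrial fusion-defective yeast strains at non-permissive 37C in YPEG medium over 48 hours. Viability is quantified by luciferase luminescence.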
p53 reactivator: mutant p53 re-activation in reporter cells. H1299 p53-A138V BP100-luciferase reporter, luminescence, 24 h. Potency, µM (doses to about 92.2 µM), without a hit: at the highest dose activity change, positive = activation, most hits filed as activators. 320,000 tested, 0.063% active; further: potency means the concentration at half of the fitted maximal effect; % of control where 0% means no effect; nearly all actives have a fitted effect of over 45% in size
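H1299 (p53-null), stable ts p53-A138V + BP100-Luc; 1000 cells/well, Opti-MEM/10% FBS; cpd 4 pt, 1:5; 24 h, 37 deg C, 5% CO2; detection reagent 10 min RT; luminescence.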
An asterisk follows results filed as active; ? = inconclusive; / = no result shown; ! = a repeat was not active; [ ] = dose if it differs, or a comment. Unless noted, the call rests on the fitted dose curve; in most records, active means well fitted curve in the direction sought with a large enough effect; inconclusive means small, poorly fitted or top-dose-only effect, or another doubt; inactive means no such curve, though single readings can be large; an effect the other way counts as inactive or inconclusive.

SMILES | IL2 activator | BRCA1 expr up | TCR act | Mito fusion yeast | p53 reactivator
CC1=C(C(=O)Nc2ccccc2)C(c2cccn2C)n2ncnc2N1 (stereo not given) | / | -6% | / | / | /
Cc1ccc(NC(=O)CSc2nccn2Cc2ccco2)cc1 | -2 | 10µM* | 4% | -6% | 4%
COc1ccc(-c2ccn(-c3cccc(F)n3)n2)cc1 | 1 | 3.2µM* | -4% | -5% | ?
Cc1[nH]c2ccccc2c1/C=C/c1cc[n+](C)cc1 | 192* | -61% | 16% | -6% | -1%
COc1nc(-c2ccccc2)nc(C)c1CC(=O)O | 0 | 2% | -2% | 6.3µM* | -3%
CCCC(=O)Nc1nc2ccc(OCC)cc2s1 | -3 | 6.3µM* | -4%[46.1 µM] | 18% | 3.2µM*
Cc1ccc2cc(CN(CC(C)C)S(=O)(=O)c3cccc4nonc34)c(=O)[nH]c2c1 | 65* | -8% | 1% | -1% | 4%
O=C(Cc1ccc(Br)cc1)N1CCCCCC1 | 0 | 10µM* | 6% | 6% | ?
CCOc1ccc2c(c1)sc(=NC(=O)C1CC1)n2C | 0 | 2.8µM* | 2% | 12% | /
CCOC(=O)c1csc(NC(=O)c2cccs2)n1 | 0 | 7.9µM* | -3% | 13% | ?
CN(C)CCN(C(=O)c1ccc(Br)s1)c1nc2cc3c(cc2s1)OCCO3 | 0 | 81% | -2% | 0% | 19%
CCn1c(COc2ccc(OC)cc2)nc2ccccc21 | 3 | 11µM* | -2% | -5% | 3%
O=c1c(/C=N/Nc2ccccc2)c(Sc2nnnn2-c2ccccc2)nc2ccccn12 | 90* | 76% | -3% | 4% | 5%
O=C(Nc1ccccn1)c1ccc([N+](=O)[O-])cc1Cl | -2 | 27% | 2%[46.1 µM] | -3% | 17%
COc1ccc(C2CC(c3ccc(C)o3)=NN2C(C)=O)cc1 (stereo not given) | 1 | 6.3µM* | -4%[46.1 µM] | 0% | ?
CCOC(=O)N1CCN(C(=O)c2ccc3c(c2)N(Cc2ccccc2F)C(=O)c2ccccc2S3(=O)=O)CC1 | / | 10% | / | / | /
NC(=O)c1ccsc1NC(=O)c1ccc(S(=O)(=O)N2CCCCC2)cc1 | -3 | 81% | 1% | 12% | ?
O=C(COc1ccccc1C(=O)OCC(=O)Nc1cccc2ccccc12)Nc1ccc(Br)cc1 | / | 1% | / | / | /
COc1ccccc1/C=C/c1cncc(/C=C/c2ccccc2OC)c1 | / | -59% | / | / | /
CC(C)Oc1ccc(C(=O)/C(=C\c2cccs2)c2nc3ccccc3o2)cc1 | -4 | -32% | -1%[46.1 µM] | 10µM* | ?
CN(C)CCN1CC(O)=C(c2nc3ccccc3s2)C1=N | -1 | -19% | 4% | -3% | 3%
Nc1ccc(C(=O)OCC(=O)N2CCOCC2)cc1[N+](=O)[O-] | -3 | 11µM* | -1%[46.1 µM] | -3% | ?
Cc1cccc(NC(=O)Nc2ccc3c(c2)CCC3)c1 | -1 | 4.5µM* | 0% | 1% | ?
COc1ccc(CCNC(=O)CSc2cn(CCNC(=O)c3ccccc3F)c3ccccc23)cc1OC | / | -38% | / | / | /
CC1=Nc2ccccc2/C1=C(/C)c1c(C)[nH]c2ccccc12 | / | -1% | / | / | /
SMILES | IL2 activator | BRCA1 expr up | TCR act | Mito fusion yeast | p53 reactivator
CCc1ccccc1N=Cc1c(C)c(C#N)c2[nH]c3ccccc3n2c1=O | 123* | 7% | 10% | / | /
Cc1cc(C)cc(-n2ccnc(NCc3ccc(F)cc3)c2=O)c1 | / | 0% | / | / | /
Cc1nc2ccc(S(=O)(=O)Nc3cccc(-c4nc5cccnc5s4)c3C)cc2s1 | -6 | -15% | 5% | 18µM* | 22%
Cc1cccc(-n2c(C)nnc2SCC(=O)NC(C)c2ccco2)c1 (stereo not given) | / | 27% | / | / | /
COc1cccc(NC(=O)Cn2c(=O)n(-c3ccc(C)cc3)c(=O)c3ccccc32)c1 | / | -10% | / | / | /
COc1cc(C)ccc1OCc1cc(C(=O)NC(C)Cn2cncn2)no1 (stereo not given) | 1 | 5µM* | / | -2% | -5%
COc1ccc2nc3ccccc3nc2c1 | 0 | 13µM* | -7% | -6% | 12%
O=C(Nc1ccc(-c2cnco2)cc1)c1ccccc1 | 0 | 2.8µM* | 10% | 1% | 16%
O=C1CCc2cc(-c3csc(-c4ccc(O)cc4)n3)ccc2N1 | / | 4% | / | / | /
O=C(O)c1ccc(NC(=O)c2cc3c([nH]c2=O)CCCC3=O)cc1 | / | 3% | / | / | /
CC(C)Cc1ccc(/C=C/C(=O)N2CCCCC2)cc1 | 0 | 13µM* | 4% | -3% | 14%
COc1ccc(CN(CCCN)c2ccc(Br)cn2)cc1 | / | -49% | / | / | /
Clc1cccc(-c2cc3nc4c(c(NCc5ccco5)n3n2)CCCC4)c1 | 2 | 89% | -20% | -17% | ?
Cc1ccc2c(C)c(C(=O)N(C)C(C)c3ccon3)oc2c1C (stereo not given) | 2 | 10µM* | 4% | -3% | 7%
CC[N+](CC)(CC)c1ccc(/C=C/c2ccc3ccccc3n2)cc1 | / | -56% | / | / | /
COc1ccc2nc(C)cc(NCc3ccc(F)cc3)c2c1 | 65* | -35% | -1% | -2% | 0%
Cc1cccc(NC(=O)c2cccc(NC(=O)c3ccccc3)c2)n1 | -2 | 4% | -5% | -2% | /
CS(=O)(=O)Nc1ccc([N+](=O)[O-])cc1Oc1ccccc1 | 0 | 5% | 11% | 23µM*! | 4%
O=C(CNC(=O)C1CCCCC1)OCC(=O)c1ccccc1 | / | 3% | / | / | /
Cc1ccc(C(=O)Nc2nnc(-c3ccco3)o2)cc1 | 2 | 18% | 2%[46.1 µM] | 0% | ?
O=c1c(O[C@H]2O[C@@H](CO)[C@H](O)[C@@H](O)[C@@H]2O)c(-c2ccc(O)cc2)oc2cc(O)cc(O)c12 | 0 | 0% | -3% | -4% | 10%
O=C(Nc1ccc(Nc2ccccc2)cc1)c1ccccc1F | -1 | 1.1µM* | 4% | -7% | -12%
Cc1cc(NC(=O)c2cc(C(C)C)on2)no1 | 0 | 11µM* | 6% | 5% | 19%
C/C(=C\C(=O)O)C(=O)Nc1nccs1 | -4 | -5% | 0% | -2% | -4%
O=C1CN(c2ccccc2)C(=S)N1C(=O)c1ccc(Br)cc1 | 0 | 3.2µM* | 0% | -11% | -2%
SMILES | IL2 activator | BRCA1 expr up | TCR act | Mito fusion yeast | p53 reactivator
CN(C)c1ccc(/C=C/c2ccnc3ccccc23)cc1Br | / | 0% | / | / | /
COc1ccc(C(=O)Nc2cc3c4c(c2)CC(=O)N4CCC3)c(OC)c1 | -1 | 4µM* | 5% | 1% | 9%
CNc1cc[n+](C)c2ccccc12 | / | 0% | / | / | /
N#Cc1ccccc1NC(=O)CSc1nnc(-c2ccccc2)n1-c1ccccc1 | 0 | -90% | -10% | -2% | -3%
CSCc1ccc(C(=O)Nc2cccc(C)c2C)cc1 | -1 | 11µM* | 9%[46.1 µM] | 3% | ?
Fc1ccc(CNc2cc(-c3ccccc3)nc3nncn23)cc1 | / | 0% | / | / | /
Cc1c(C=O)c2cc(OCc3ccccc3)ccc2n1C | -4 | 10µM* | -1% | 3% | 17%
